# How the values were obtained:
# Assay in all cases: cross-linking mass spectrometry
# Details in all cases: DSSO, not determined
# ATP1B3 = ATP1B3 (UniProt P54709)
# DIP2B = DIP2B (UniProt Q9P265)
# INPP5F = INPP5F (UniProt Q9Y2H2)
# ITPR2 = ITPR2 (UniProt Q14571)
# NMI = NMI (UniProt Q13287)
# S100A6 = S100A6 (UniProt P06703)
# SLC44A1 = SLC44A1 (UniProt Q8WWI5)
# WAC = WAC (UniProt Q9BTA9)
substance,measurement,setting,value
"PLS3, P13797",cross-linked residues,ATP1B3,K42 - K182
"PLK3, Q9H4B4",cross-linked residues,DIP2B,K217 - K118
"B2M, P61769",cross-linked residues,INPP5F,K39 - K352
"OAS2, P29728",cross-linked residues,ITPR2,K388 - K954
"RNASEH1, O60930",cross-linked residues,NMI,K236 - K156
"TPD52L2, O43399",cross-linked residues,S100A6,K175 - K47
"KNTC1, P50748",cross-linked residues,SLC44A1,K859 - K145
"CENPN, Q96H22",cross-linked residues,WAC,K245 - K175
